This is part of a sample that, as a whole, favours compounds with a hit. Of some 83,000 tested, about 20% had one in any assay.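 Each cell line was grown in a 96-well plate and treated with one concentration of compound for 48 hours. Values below 10 were considered active.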 Unmarked numbers belong to inactive results. Calls of active or inactive are those of the source.
Tests used:
Test in all cases: NCI-60 one-dose screen, 48 h (100 = growth as untreated, 0 = no growth, -100 = all killed)
Conditions in all cases: 10 µM unless noted
NCI-H23 lung = tested on: NCI-H23 lung
NCI-H226 lung = tested on: NCI-H226 lung
NCI-H322M lung = tested on: NCI-H322M lung
HOP-62 NSCLC = tested on: HOP-62 NSCLC
NCI-H460 lung = tested on: NCI-H460 lung
HOP-92 NSCLC = tested on: HOP-92 NSCLC
NCI-H522 lung = tested on: NCI-H522 lung
A549/ATCC NSCLC = tested on: A549/ATCC NSCLC
786-0 renal = tested on: 786-0 renal
COLO 205 colon = tested on: COLO 205 colon
DU-145 prostate = tested on: DU-145 prostate
K-562 leukemia = tested on: K-562 leukemia
MALME-3M melanoma = tested on: MALME-3M melanoma
MDA-MB-231 breast = tested on: MDA-MB-231 breast
RXF 393 renal = tested on: RXF 393 renal
SF-268 CNS = tested on: SF-268 CNS
SF-295 CNS = tested on: SF-295 CNS
SF-539 CNS = tested on: SF-539 CNS
M14 melanoma = tested on: M14 melanoma
UACC-257 melanoma = tested on: UACC-257 melanoma

SMILES | growth (NCI-H23 lung) | growth (NCI-H226 lung) [%] | growth (NCI-H322M lung) | growth (HOP-62 NSCLC) | growth (NCI-H460 lung) | growth (HOP-92 NSCLC) | growth (NCI-H522 lung) | growth (A549/ATCC NSCLC) | growth (786-0 renal) | growth (COLO 205 colon) | growth (DU-145 prostate) | growth (K-562 leukemia) | growth (MALME-3M melanoma) | growth (MDA-MB-231 breast) | growth (RXF 393 renal) | growth (SF-268 CNS) | growth (SF-295 CNS) | growth (SF-539 CNS) | growth (M14 melanoma) | growth (UACC-257 melanoma) [%]
COc1ccc(-c2cc(-c3c(C)oc4cc5occc5c(OC)c4c3=O)nc(N)c2C#N)cc1OC | 73.4% | 66.2 | 81.2% | 50.3% | 32.4% | 10.6% | 47.1% | 57.2% | 83.1% | 68.1% | 81.9% | 32% | 86.4% | 64.4% | 61.6% | 65.1% | 52.1% | 64.2% | 72.2% | 
COc1cc(-c2cc3cc(O)ccc3oc2=O)cc(OC)c1OC | 101% | 89.2 | 85.9% | 90.9% | 107% | 86.5% | 86.5% | 107% | 98.2% | 102% | 107% | 89.1% | 112% | 72.8% | 101% | 102% | 91.9% | 87.1% | 86.9% | 
COc1cc2ncnc(Nc3ccc(Oc4ccnc(C)c4)c(C)c3)c2cc1NC(=O)CC1CCSS1 (stereo not drawn) | -49.5% (active) | 25.8 | -49.6% (active) | -50.7% (active) | -53.1% (active) | 62.6% | -57.6% (active) | -63.8% (active) | 52.5% | -81.1% (active) | -7.01% (active) | -50.9% (active) | -27.5% (active) | -27.8% (active) | 8.74% (active) | -53.2% (active) | -65.3% (active) | 1.45% (active) | -65.1% (active) | 
COc1ccccc1CNc1nc(N)nc2[nH]c3ccc(O)cc3c12 | 57.8% | 92.6 | 61.5% | 37% | 18.3% | 34.1% | 18.7% | 40.6% | 83.2% | 33.6% | 91% | 11.1% | 53.6% | 26.8% | 78% | 64.7% | 49.6% | 45.5% | 10.5% | 
N#Cc1cnc2cc(OC[C@@H](O)CO)c(NC(=O)C3CCCC3)cc2c1Nc1ccc(OCc2cccc(F)c2)c(Cl)c1 | 13.6% | 38.5 | 35.7% | -51.9% (active) | 0.536% (active) | -37.2% (active) | -58.5% (active) | 47.9% | 43.6% | 49.6% | -90.8% (active) | 0.239% (active) | -48.8% (active) | -58.5% (active) | -62.6% (active) | 23.1% | 1.06% (active) | -32.5% (active) | -53% (active) | 
O=S(=O)(NCCNc1cc(-c2cn(-c3ccccc3)nc2-c2cccc(O)c2)ccn1)c1ccc(Br)cc1 | 39.4% | 45 | 50.8% | 40.4% | 26% | 33.3% | 31.9% | 27.2% | 2.12% (active) | -64% (active) | 52.2% | 3.66% (active) | 43.2% | 4.31% (active) | 40.1% | 36.1% | 7.27% (active) | 46.2% | 20.3% | 
CCCCCCCC(=O)SCC/C=C/[C@@H]1CC(=O)NCc2cccc(n2)CN(Cc2ccc3ccccc3c2)CC(=O)N[C@@H](C(C)C)C(=O)O1 | 45.7% | 67.5 | 40% | 24% | 27.6% | 18.2% | 66.1% | 35.3% | 72.1% | 33.7% | 51.4% | 13.8% | 8.13% (active) | 27.3% | 20.3% | 61.1% | 9.4% (active) | 59.1% | 28.4% | 
CCN(CC)C(=O)CCCCCn1c2ccccc2c2c3c(c4c5ccccc5[nH]c4c21)C(=O)N(O)C3=O | 46.8% | 69.9 | 81.8% | -26.4% (active) | 53.1% | 78.5% | -66.5% (active) | 87.2% | 78.1% | -7.19% (active) | 69% | 40.8% | 102% | 42.9% | 45.6% | 51.6% | 62.5% | 39.7% | 53.9% | 
Cc1cc(C)c(NC(=O)c2sc3nc4c(cc3c2N)CCCC4)c(C)c1 | 59.8% | 78.6 | 88.7% | 24.1% | 28.8% | 52.3% | 4.49% (active) | 50.1% | 47.3% | 42.6% | 70.3% | 12.4% | 44.7% | 71.8% | 57.9% | 48.8% | 29.2% | 26.9% | 24.5% | 
O=C(CCCCCn1c2ccccc2c2c3c(c4c5ccccc5[nH]c4c21)C(=O)N(O)C3=O)N1CCOCC1 | 52% | 19.1 | 74.4% | 11.6% | 35.8% | 89.8% | 9.19% (active) | 91.4% | 80.3% | 62% | 69.6% | 33.6% | 113% | 48.2% | 56% | 47.4% | 28.5% | 35.6% | 38.6% | 
COC(=O)[C@]12CC[C@@H](C)[C@H](C)[C@@H]1C1=CC(=O)[C@@H]3[C@@]4(C)C[C@@H](O)[C@H](O)[C@@]5(C)COC(=C45)C[C@@]3(C)[C@]1(C)CC2 | 76.9% | 81.6 | 88.4% | 50.8% | 34.6% | 45.6% | 51% | 41.6% | 78.5% | 40.8% | 92.7% | 14.2% | 68% | 45.8% | 63.1% | 80.8% | 61.3% | 54.1% | 27.4% | 
COC(=O)c1cc(=O)nc(N/N=C/c2ccc(C)cc2)s1 | 107% | 98.5 | 108% | 98.6% | 106% | 66.4% | 91.9% | 101% | 103% | 114% | 114% | 96.1% | 94.3% | 113% | 111% | 104% |  | 102% |  | 97.5
O=S(=O)(NCCNc1cc(-c2cn(-c3ccccc3)nc2-c2cccc(O)c2)ccn1)c1cccc(F)c1 | 45.8% | 55.3 | 56.2% | 56.7% | 33.1% | 51.1% | 26.7% | 42.4% | 16.8% | -4.68% (active) | 63.5% | 7.94% (active) | 64.9% | 11.5% | 62.3% | 54.9% | 22.4% | 51.2% | 31.8% | 
O=C1CCN2C(=O)Nc3ccccc3C2C1 (stereo not drawn) | 101% | 104 | 95.8% | 109% | 100% | 96.7% | 100% | 101% | 99.3% | 107% | 112% | 101% | 87.4% | 93.5% | 112% | 110% | 97.5% | 95.5% | 86.3% | 
Cn1c(=O)c2c(ncn2CCC(=O)Nc2ccc(F)cc2)n(C)c1=O | 100% | 109 | 105% | 92.6% | 108% | 95.5% | 90.3% | 89.5% | 95.1% | 108% | 105% | 96% | 114% | 102% | 115% | 103% | 105% | 96.9% | 97.8% | 
CCCCCCCC(=O)SCC/C=C/[C@@H]1CC(=O)NCc2cccc(n2)CN(Cc2ccc(Cl)cc2)CC(=O)N[C@@H](C(C)C)C(=O)O1 | 19.5% | 16.1 | 8.85% (active) | 8.04% (active) | 11.9% | -16.5% (active) | 29.6% | 2.92% (active) | 14.4% | -40.4% (active) | 20.6% | 9.09% (active) | 25.1% | -1.33% (active) | -20.4% (active) | 18% | -68.2% (active) | 14.7% | 8.96% (active) | 

— PubChem BioAssay (NCI)
